Measured values taken from PubChem BioAssay AID1508600 (Functional Genomics Laboratory (NCATS/FGL), 2020).
Screen size: about 53,000 sequences; about 3,700 (7%) were called active. This is one part of a sample in which actives are shown more often than they occur.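 The calls were made as follows: active = gene knockdowns whose robust z-score for IL-1 alpha signal is at least 2 or at most -2, so actives lie on both sides; inactive = the rest.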

Test: Components of the Cytosolic LPS Sensing Pathway: Gene Identification via Genome-wide siRNA Screen;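 also: robust z of the log signal after scaling to non-targeting control siRNA wells of the plate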
Conditions: RAW264.7 macrophages, IL-1a HTRF, actives lie on both sides, screened at 100 nM (by protocol), cells primed 5 h with Pam3CSK4 first
Summary of the method: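 RAW264.7 mouse macrophages reverse-transfected with single siRNAs (100 nM final) for 48h, primed with Pam3CSK4 for 5 hours, then transfected with LipidA for 24 hour. Supernatant IL-1a read by HTRF; values normalized to negative-control median, log-transformed robust z-scores.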

Sequence | z-score
GGCAAGAUCUUCAAGUGAATT against Eef1g | -0.809 (inactive)
GCCAACGCACAUAAUAAAGTT against Ndufa13 | 0.245 (inactive)
CGAGAUAGAGUCUGGAAUUTT against 1700092C17Rik | 3.91 (active)
GGUGAUGCUAAAUUCUGAUTT against Mpc2 | -1.92 (inactive)
CCCAUAACCAGAAUUAAAGTT against Wdr64 | 0.454 (inactive)
GGGAAAAAGAGCUUUUAGCTT against Helt | -0.552 (inactive)
GGUCGACUUAAGAUAAUAATT against Itgb6 | -0.294 (inactive)
GGGCUCUACUAUUUUUUUUTT against Polh | -2.68 (active)
GGAUACCUGAAAAUUGAUATT against Npr1 | -0.667 (inactive)
GCAUGCAUGCUAUUGUUUUTT against 4931431C16Rik | 0.336 (inactive)
CCUCUCAAGAAAUCGUGCATT against Trim47 | 0.978 (inactive)
GGGUGCUUACAGAAUAUCUTT against Ms4a19 | 1.07 (inactive)
GCAACCAUCGUAGCAGAUCTT against Aaas | 1.54 (inactive)
GGUAUCAGUAGCUGAUGUGTT against Pde8a | 1.36 (inactive)
GGGUAUGAUAUGUUAAUGATT against Ndufaf7 | -0.434 (inactive)
CCUAAACUCAGUGCCUCAGTT against Mrps36 | 0.579 (inactive)
GCUGAAGUUUACUAUAACATT against Marco | 0.565 (inactive)
GGCAGUCUUGUCCCUUGUATT against Myl12a | -0.74 (inactive)
GGGUUCUUUUAGGUUGUCATT against Ccdc85a | -0.123 (inactive)
GCAACACCAGAGUAUGUUATT against Cldn34b3 | 0.794 (inactive)
GGGAAUUUCCUGAAAUCCUTT against Mettl8 | -0.167 (inactive)
CCCAGGUCCUACCUUCUUUTT against Ppcdc | -2.1 (active)

Sequence | z-score
GGCUUCUGAUCUUACCUGGTT against Smim12 | 0.683 (inactive)
GGAACUGGAAAACUUCAAATT against Mrvi1 | 1.04 (inactive)
GGCCCUAAUAGCAACAGGATT against Ubqln2 | -1.31 (inactive)
GGGAUGUUUAGGUCACCUUTT against 4933434M16Rik | -2.35 (active)
GGAGAUUCACUUUCUAUCUTT against B3gnt9 | 0.656 (inactive)
GGGCGAACAGGACAAUUAUTT against Med22 | -0.421 (inactive)
GGCUUGAAGCCCUAGUACUTT against Prss30 | 2.46 (active)
CCAGAAUGGCGGGUAUUUGTT against Fbln5 | 2.14 (active)
CCUUUUGAUGCAUCCCGUCTT against Bpifb3 | 0.709 (inactive)
GGAAGAGGAUAGGCAGGAATT against Gfer | 2.03 (active)
GGAGGAAAAGUAGGUUUGCTT against Peli1 | -0.531 (inactive)
GCUGGAAUGCAAGGGCUUCTT against Gchfr | 1.45 (inactive)
CCUACUUCCGAGGUUUCUUTT against Ifnz | -0.493 (inactive)
GGGAACAAAUUCAUUGUAUTT against Eny2 | 2.26 (active)
CGACGAAGAUAUUUACAGUTT against Vav1 | 0.504 (inactive)
CGAAGGCUUCCCUUUUAUCTT against Tmem150b | 2.67 (active)
GGCCUUUGAUGACAUGUACTT against Bpifb1 | -0.378 (inactive)
GGAAGAUGAAGAGUCAGAGTT against Setd1b | -2.52 (active)
GGAUGUUAAAGCAAGUGUATT against Olfr1153 | 0.169 (inactive)
CGUCUCAACAGAGUUGGAGTT against Prmt2 | 1.94 (inactive)
CCCUGCUAUCAGCAUCACATT against Hacd3 | -3.09 (active)
AUGGAAUCCAGUAUAGAGCTT against Cep44 | 0.713 (inactive)

Sequence | z-score
GGAGGAUUACAACACUGUUTT against Enpp3 | -0.617 (inactive)
CCGCUACAGGUUUACCAAGTT against Rhox8 | 0.129 (inactive)
GGCACCUAUGAGGUUCUAUTT against Sec16b | -0.615 (inactive)
GCCACUACUACAUCAAUGUTT against Mall | 1.24 (inactive)
GGCAUUUCUGUUCUGUAAGTT against Sh3bgrl | -0.783 (inactive)
GCCUCAAUUGUUUACUUAUTT against Edn2 | 0.404 (inactive)
CCGUUGGAGUCCAACCUAUTT against Ube2a | 2.2 (active)
GCAGCUCCUUUAUACCCACTT against Mxra7 | -1.25 (inactive)
GCAUGUGCUAUAAUGAUCATT against Gm5444 | 0.256 (inactive)
CCCUAGUUACCAAUUCCACTT against Olfr293 | 2.61 (active)
GGUGAUGGAAAUAAACUACTT against Dhrs7b | 1.44 (inactive)
GCAGGAAUGCGGUAUAAACTT against Inpp5f | 0.707 (inactive)
CUAUGACACUUGGUUCCAUTT against Nxpe5 | 1.69 (inactive)
GGUUUUUGUGGAAAUGUGGTT against Smpd4 | -2.58 (active)
GGCCCAUCCUGAAACCAAATT against Wfdc15b | -2.04 (active)
CCUAUUGUAGCAAGUUACATT against H3c7 | 1.15 (inactive)
GGACAACUUUGAGGAGAUGTT against Tubg2 | 3.23 (active)
GGUUUGUGUCUAAGGAAUUTT against Klhdc7a | -0.203 (inactive)
GGUGUUCUUGAAGUUUAUATT against Zfp157 | 0.579 (inactive)
CGUGUUUAGGAAAAAUUGUTT against 2510039O18Rik | -0.398 (inactive)
GGAAGGUGCUAAAAAUAUATT against Pdhx | 0.23 (inactive)
GGAGAUAAAUCCUUUGCAUTT against Zfp119a | 1.74 (inactive)

Sequence | z-score
GGGUACGUUCAAGUGCUUCTT against Agtpbp1 | 1.74 (inactive)
GGUAAUUGAGUUUGACGAUTT against Ptprf | 0.585 (inactive)
GCACUGGAAUCAAACCAUCTT against Ppp2r5b | 0.444 (inactive)
GGCUCUAAAACUGUCAGACTT against Scp2d1 | 2.25 (active)
GGCACUGGGCAAACAUUAATT against Ptprcap | 1.09 (inactive)
GGUGUCGAGAAGCCUCAAATT against Arhgap24 | -0.617 (inactive)
GGCCAUCAGAGUCAACUGUTT against Immt | -0.285 (inactive)
GGAAACCAGACUUUCCCUATT against Vmn1r43 | -0.18 (inactive)
UACCCAUUGUCAAGUUGGATT against Grm4 | -0.634 (inactive)
GCCAUUCACGACCCACUACTT against Olfr1095 | -0.102 (inactive)
GGAUUUAGCCAUGGAUUUCTT against Zfp473 | -1.17 (inactive)
GGCAUCUCUUCCAAGUUGGTT against Mzt1 | 1.69 (inactive)
GGAUAAAGGAAUCUGAUCUTT against Unc80 | -2.58 (active)
CCAGCCAUAUCAACCGUAUTT against Lzts3 | 0.084 (inactive)
GGUAUCUUCUCUUGGAAAATT against Tex12 | -0.533 (inactive)
CCUUAAACUUGGCCGAGGUTT against Trmt112 | 0.748 (inactive)
CCCACUAAGGAGAUCAGUUTT against Lasp1 | 1.32 (inactive)
GGUGUUAGCUUCUCAAAAUTT against Cltrn | 0.497 (inactive)
GGAAGAGGAGGAAAACUUGTT against Fam135b | -0.653 (inactive)
GGAGCUUGUGAACACCUUCTT against Nudc | 0.718 (inactive)
GGCGGAUCUCUUGAGUGUUTT against Glyctk | 0.213 (inactive)
CUUACGAUACAUAAGAGAATT against Zfp457 | 0.364 (inactive)

Sequence | z-score
CCGACAUUUUCGUCACCAGTT against Gabra1 | -1 (inactive)
GGAGCCAGAACCUGAAAUUTT against Ankrd1 | 2.86 (active)
GGAGGUAGAAAAGACAAAATT against Jrk | 1.96 (inactive)
GGAUAUCAGGGUUGUUAAGTT against Txnl4b | 0.952 (inactive)
CCAUAAGUUUGAAGAAUCCTT against Glg1 | 1.45 (inactive)
GGUCAAAGAGUUCUGUGAATT against Ppp2r1a | -0.79 (inactive)
GGAGCUCAAGAGCUGGGUUTT against Tor2a | -1.1 (inactive)
GGCAAUGGCUUGGUCUUUUTT against Mapk6 | 0.0141 (inactive)
GGUCUACUGGCGUAAUUACTT against Vsig4 | -0.365 (inactive)
GGGAAGCUGAUUAUACAUUTT against Serpinf1 | 3.22 (active)
UGCUCUUGGGUUCUUAAAUTT against Olfr1466 | -0.559 (inactive)
GCUAUUUCUGCCUUUAGUCTT against Scamp5 | -0.0682 (inactive)
GGUGAUGGUCCAGAUUAACTT against Plpbp | -0.0895 (inactive)
GGCUCAAGGUUUUCUCUACTT against Olfr710 | -0.0341 (inactive)
GGACUAUCAUCUGAUGCCATT against Klhl18 | 2.45 (active)
GGCGGCUGAAAGUUUUGCATT against Pklr | 0.94 (inactive)
CGAAAUCCUAGUUUCGUCCTT against Spns1 | 3.29 (active)
GGCCCUGUUGCUAUGUGUUTT against Map1s | 2.06 (active)
GGUCAAUGCUACUAAUGAATT against Ankrd61 | 0.661 (inactive)
GGGACUCUUCUACGAGUUUTT against Lims2 | 0.836 (inactive)
